We go through 13 compounds from PubChem BioAssay (NCI).

Several values for one entry are separate records, joined by “and”; a condition that tells them apart may be missing. Identical values can stand only once. Compounds without any hit were thinned out: in the full panel of roughly 83,000, 20% have a hit.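 In brief: 96-well plates, 48 h treatment, single concentration, percent growth endpoint.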 Activity calls are given as the source filed them. How the source made its calls: active means growth percent below 10; inactive means the rest.

Among the test systems are SK-MEL-2 melanoma; EKVX NSCLC; SN12C renal; UO-31 renal; ACHN renal; CAKI-1 renal; A498 renal; HL-60(TB) leukemia; CCRF-CEM leukemia; TK-10 renal.
What all share (assay): NCI-60 one-dose screen, 48 h (100 = growth as untreated, 0 = no growth, -100 = all killed)
What all share (conditions): 10 µM unless noted

For `CCCC1CCCCC12C(=O)NC(=O)NC2=O` (stereo not drawn), the growth in the experiment on SK-MEL-2 melanoma was 105% (inactive) and 99.8% (inactive); in the experiment with EKVX NSCLC it was 85.6% (inactive); in the experiment on SN12C renal, 101% (inactive) and 106% (inactive); with UO-31 renal it was 84.3% (inactive) and 87.9% (inactive); with ACHN renal, 104% (inactive) and 106% (inactive); in the experiment with CAKI-1 renal it was 94.8% (inactive) and 99.6% (inactive). Also, the growth was 70.3% (inactive) and 102% (inactive) with A498 renal; 121% (inactive) and 94.2% (inactive) with HL-60(TB) leukemia; 109% (inactive) and 101% (inactive) in the experiment on CCRF-CEM leukemia.

Consider `COc1c(O)cc2c(c1OC)-c1ccc(SC)c(=O)cc1C(NC(C)=O)CC2` (stereo not drawn), for which the growth is 59.8% (inactive) with SK-MEL-2 melanoma; 41.9% (inactive) with EKVX NSCLC; 48.7% (inactive) in the experiment with SN12C renal; 16.2% (inactive) with UO-31 renal; 19.3% (inactive) in the experiment with CAKI-1 renal; 7.2% (active) with A498 renal. In addition, the growth with HL-60(TB) leukemia is -32.6% (active).

For the compound `CO[C@@H]([CH2][Hg][O]C(=O)c1ccccc1)[C@@H]([CH2][Hg][O]C(=O)c1ccccc1)OC`, the growth in the experiment with SK-MEL-2 melanoma was 105% (inactive); in the experiment on EKVX NSCLC, 110% (inactive); in the experiment on SN12C renal it was 98.2% (inactive); in the experiment with UO-31 renal it was 88.8% (inactive); in the experiment with ACHN renal it was 99% (inactive); in the experiment on CAKI-1 renal it was 94.3% (inactive). Moreover, the growth with A498 renal was 117% (inactive); with HL-60(TB) leukemia, 64.9% (inactive); in the experiment on CCRF-CEM leukemia, -6.61% (active).

`COC(=O)C12C3C4C1C1C2C3C41NC(=O)c1csc([C@@H](C[C@H](C(C)C)N(C)C(=O)[C@@H](NC(=O)[C@H]2CCCCN2C)C2CC2)OC(C)=O)n1` (stereo partly drawn): the growth is 19.1% (inactive) in the experiment on SK-MEL-2 melanoma; 60.2% (inactive) with EKVX NSCLC; 45.6% (inactive) with UO-31 renal; 41.2% (inactive) in the experiment with TK-10 renal; 36.4% (inactive) in the experiment on ACHN renal; 38.1% (inactive) in the experiment on CAKI-1 renal. Besides, the growth with A498 renal is -3.52% (active); in the experiment on HL-60(TB) leukemia, -37.4% (active); with CCRF-CEM leukemia, 16.5% (inactive).

For `CC(=O)c1cccc(S(=O)(=O)F)c1`, the growth in the experiment with SK-MEL-2 melanoma is 91.9% (inactive); in the experiment with EKVX NSCLC, 98.8% (inactive); with SN12C renal it was 104% (inactive); in the experiment on UO-31 renal it was 83% (inactive); in the experiment with ACHN renal it was 99% (inactive); in the experiment on CAKI-1 renal it was 95.9% (inactive). Besides, the growth in the experiment on A498 renal is 95.8% (inactive); in the experiment with HL-60(TB) leukemia, 103% (inactive); in the experiment with CCRF-CEM leukemia, 97.9% (inactive).

For `Cn1cc(C(=O)C[n+]2ccccc2)c2ccccc21`, the growth is 104% (inactive) in the experiment with SK-MEL-2 melanoma; 65.4% (inactive) with EKVX NSCLC; 98% (inactive) in the experiment with UO-31 renal; 115% (inactive) in the experiment with TK-10 renal; 109% (inactive) in the experiment with ACHN renal; 99.5% (inactive) in the experiment on CAKI-1 renal. For the same compound, the growth was 84.8% (inactive) with A498 renal, 98.8% (inactive) in the experiment with HL-60(TB) leukemia and 96.6% (inactive) with CCRF-CEM leukemia.

In the case of `O=[N+]([O-])c1ccc(OCc2ccc(S(=O)(=O)F)c(Cl)c2)c(Cl)c1`, the growth in the experiment on SK-MEL-2 melanoma is 88.7% (inactive); with EKVX NSCLC, 112% (inactive); in the experiment with SN12C renal, 97.7% (inactive); in the experiment on UO-31 renal, 70% (inactive); in the experiment on ACHN renal, 92.7% (inactive); in the experiment with CAKI-1 renal it was 102% (inactive). Moreover, the growth in the experiment with A498 renal was 95.6% (inactive); in the experiment with HL-60(TB) leukemia, 88.9% (inactive); in the experiment on CCRF-CEM leukemia it was 87.9% (inactive).

`O=C(O)C(O)c1ccc(Cl)cc1` (stereo not drawn): the growth in the experiment on SK-MEL-2 melanoma is 106% (inactive) and 118% (inactive); in the experiment with EKVX NSCLC, 102% (inactive) and 120% (inactive); with SN12C renal it was 100% (inactive) and 107% (inactive); in the experiment with UO-31 renal, 99.6% (inactive) and 87.7% (inactive); with ACHN renal it was 112% (inactive) and 108% (inactive); in the experiment on CAKI-1 renal, 97.6% (inactive) and 104% (inactive). The growth was 102% (inactive) and 106% (inactive) in the experiment on A498 renal; 101% (inactive) with HL-60(TB) leukemia; 106% (inactive) in the experiment with CCRF-CEM leukemia.

`c1ccc2c(c1)sc1ccccc12`: the growth is 113% (inactive) with SK-MEL-2 melanoma; 93.6% (inactive) with EKVX NSCLC; 98.4% (inactive) in the experiment with SN12C renal; 79.2% (inactive) in the experiment with UO-31 renal; 84.4% (inactive) in the experiment with CAKI-1 renal; 113% (inactive) in the experiment on A498 renal. Also, in the experiment with CCRF-CEM leukemia, the growth is 103% (inactive).

As for `CC/C(=C(\c1ccc(OCCN2CCOCC2)cc1)c1ccc(OC(=O)Cc2ccccc2)cc1)c1ccc(Cl)cc1`, the growth is 101% (inactive) in the experiment with SK-MEL-2 melanoma; 109% (inactive) in the experiment with EKVX NSCLC; 98.6% (inactive) with SN12C renal; 87.9% (inactive) in the experiment with UO-31 renal; 117% (inactive) with ACHN renal; 91.9% (inactive) in the experiment with CAKI-1 renal. The growth was 104% (inactive) with A498 renal, 95.5% (inactive) in the experiment with HL-60(TB) leukemia and 98.1% (inactive) with CCRF-CEM leukemia.

In the case of `Oc1cc(N2CC2)c(O)cc1N1CC1`, the growth in the experiment on SK-MEL-2 melanoma is -37.5% (active); in the experiment on EKVX NSCLC it was 58.4% (inactive); with SN12C renal, 12.7% (inactive); with UO-31 renal, -36.6% (active); in the experiment on ACHN renal it was 2.38% (active); in the experiment with CAKI-1 renal, -1.5% (active). Moreover, the growth is -75.2% (active) in the experiment with A498 renal, 16.1% (inactive) in the experiment on HL-60(TB) leukemia and 24.7% (inactive) in the experiment on CCRF-CEM leukemia.

In the case of `CCCCCCCCCCCCCCCC[N+](C)(C)C`, the growth was -67.6% (active) and -2.51% (active) in the experiment on SK-MEL-2 melanoma; -51.6% (active) and 29.3% (inactive) in the experiment with EKVX NSCLC; -87.8% (active) in the experiment on SN12C renal; -82.3% (active) and 62.9% (inactive) in the experiment on UO-31 renal; -72.8% (active) and -39.9% (active) in the experiment with TK-10 renal; -58.7% (active) and 18.4% (inactive) in the experiment with CAKI-1 renal. For the same compound, the growth in the experiment with A498 renal was -58% (active) and 25.3% (inactive); in the experiment on HL-60(TB) leukemia, -66.6% (active) and -38.9% (active); with CCRF-CEM leukemia it was -51.4% (active) and 1.36% (active).

`NC1CN2CCC1CC2` (stereo not drawn): the growth was 100% (inactive) with SK-MEL-2 melanoma; 96.5% (inactive) in the experiment on EKVX NSCLC; 108% (inactive) in the experiment with SN12C renal; 80.3% (inactive) with UO-31 renal; 93% (inactive) in the experiment on ACHN renal; 86.7% (inactive) with CAKI-1 renal. Also, the results for the growth in the experiment on A498 renal, in the experiment on HL-60(TB) leukemia and with CCRF-CEM leukemia were 97.8% (inactive), 84.9% (inactive) and 93% (inactive), respectively.
